Measurements reported in PubChem BioAssay (NCATS).
Records with an inconclusive call do not appear. A call without a number means that no potency is given here. Active and inactive are the calls of the source. Calls come from the whole dose curve; as a rule, active = well fitted curve in the direction sought with a large enough effect; inconclusive = small, poorly fitted or top-dose-only effect, or another doubt; inactive = no such curve, though single readings can be large; an effect the other way counts as inactive or inconclusive.

Target: Protein phosphatase 1D (Homo sapiens) (UniProt O15297)
Sequence (O15297 whole entry, looked up): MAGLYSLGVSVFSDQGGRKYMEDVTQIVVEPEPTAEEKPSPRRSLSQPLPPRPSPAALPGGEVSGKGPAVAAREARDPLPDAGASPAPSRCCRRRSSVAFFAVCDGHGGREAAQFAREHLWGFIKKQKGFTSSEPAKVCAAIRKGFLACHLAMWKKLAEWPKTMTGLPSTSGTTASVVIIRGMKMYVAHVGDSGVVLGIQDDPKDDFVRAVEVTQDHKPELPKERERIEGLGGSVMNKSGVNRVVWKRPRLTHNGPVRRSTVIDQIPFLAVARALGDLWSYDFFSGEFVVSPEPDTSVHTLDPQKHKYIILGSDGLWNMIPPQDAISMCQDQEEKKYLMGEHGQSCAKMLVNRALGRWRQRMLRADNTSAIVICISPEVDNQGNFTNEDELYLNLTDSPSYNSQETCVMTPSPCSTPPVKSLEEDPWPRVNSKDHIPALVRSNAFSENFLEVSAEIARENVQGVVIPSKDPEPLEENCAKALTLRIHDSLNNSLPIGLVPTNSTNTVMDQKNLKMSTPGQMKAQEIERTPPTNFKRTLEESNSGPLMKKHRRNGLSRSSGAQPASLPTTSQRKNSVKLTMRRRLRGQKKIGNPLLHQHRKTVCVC
Assay: RapidFire Mass Spectrometry qHTS Assay for Modulators of WT P53-Induced Phosphatase 1 (WIP1) (AID 1347424);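 note: amount of dephosphorylated VEPPL-S-QETFS peptide product formed by WIP1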; note: potency is the fitted concentration of half-maximal effect
Conditions: WIP1 dephosphorylation of phosphopeptide, RapidFire MS; series mostly up to 63 µM
Outline: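 10 nM WIP1 preincubated with compounds 1 hr at room temperature in pH 7.5 Tris buffer with 30 mM MgCl2, 1 mM TCEP; 2 uM VEPPL-pS-QETFS phosphopeptide for 5 min, formic acid quench; dephosphorylated product quantified by RapidFire MS against labelled standard.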

Compound | Potency
Cc1ccccc1OCC(O)CO (centres undefined) | inactive
CN(CCCN1c2ccccc2CCc2ccccc21)CC(=O)c1ccc(Cl)cc1 | inactive
NC(=O)n1c(O)c(C(=O)c2cccs2)c2cc(Cl)ccc21 | inactive
O=C(O)C1(C(=O)O)CCC1.[NH2-].[NH2-].[Pt+2] | 11.2 µM (active)
CN(C)CCOC(c1ccc(Cl)cc1)c1ccccn1 (centres undefined) | inactive
CN1CCC[C@@H]1CCO[C@](C)(c1ccccc1)c1ccc(Cl)cc1 | inactive
CCc1oc2ccccc2c1C(=O)c1cc(Br)c(O)c(Br)c1 | 6.31 µM (active)
CCCCCCCCCCCCCCC[C@H](O)[C@@H](N)CO | inactive
CC(C)=CCOc1ccc(/C=C/C(=O)c2ccc(OCC=C(C)C)cc2OCC(=O)O)cc1 | inactive
C=C1c2cccc(O)c2C(O)=C2C(=O)[C@]3(O)C(O)=C(C(N)=O)C(=O)[C@@H](N(C)C)[C@@H]3[C@@H](O)[C@H]12 | 28.2 µM (active)
CC(C)CCCC(C)N (centres undefined) | inactive
O=C1C(=O)c2ccccc2C(O)=C1C1CCC(c2ccc(Cl)cc2)CC1 (centres undefined) | inactive
C/C=C/c1ccc(O)c(OC)c1 | inactive
CCc1oc2ccccc2c1C(=O)c1cc(I)c(O)c(I)c1 | 3.55 µM (active)
Cc1ccc(O)c([C@H](CCN(C(C)C)C(C)C)c2ccccc2)c1 | inactive
Clc1cccc(C(c2ccc3nc[nH]c3c2)n2ccnc2)c1 (centres undefined) | inactive
CCN(CC)CCOc1ccc2c(c1)C(=O)c1cc(OCCN(CC)CC)ccc1-2 | inactive
O=S(c1cc(Cl)cc(Cl)c1O)c1cc(Cl)cc(Cl)c1O | 31.6 µM (active)
O=C1C(CCS(=O)c2ccccc2)C(=O)N(c2ccccc2)N1c1ccccc1 (centres undefined) | inactive
CCOc1cc(OCC)c(C(=O)CCC(=O)O)cc1OCC | inactive
CCC(CC)(CC(=O)Nc1cccc(/C=C/c2nc(C3CCC3)cs2)c1)C(=O)O | inactive
Oc1ccc(Cl)cc1Cc1cc(Cl)ccc1O | 22.4 µM (active)

Target: Protein phosphatase 1D (Homo sapiens) (UniProt O15297)
Assay: Rhodamine-PBP qHTS Assay for Modulators of WT P53-Induced Phosphatase 1 (WIP1) (AID 1347425)
Conditions: recombinant WIP1, Rhodamine-PBP phosphate fluorescence, real-time; series mostly up to 57.5 µM
Outline: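 5 nM WIP1 + 10 uM Rh-PBP, 50 mM Tris pH 7.5, 30 mM MgCl2, 1 mM TCEP, 0.1 mM EGTA, BSA; cpds pinned, 1 hr RT; + 10 uM phosphopeptide; fluorescence 1-min reads x 11 min; delta = f1 - f0.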

Compound | outcome
Cc1ccccc1OCC(O)CO (centres undefined) | inactive
CN(CCCN1c2ccccc2CCc2ccccc21)CC(=O)c1ccc(Cl)cc1 | inactive
C#C[C@]1(OC(C)=O)CC[C@H]2[C@@H]3CCC4=C/C(=N/O)CC[C@@H]4[C@H]3CC[C@@]21CC | inactive
CN(C)CCOC(c1ccc(Cl)cc1)c1ccccn1 (centres undefined) | inactive
CCN1/C(=C/C=C/c2sc3ccccc3[n+]2CC)Sc2ccccc21 | inactive
CC(=O)OCC1=C(C(=O)O)N2C(=O)[C@@H](NC(=O)CSc3ccncc3)[C@H]2SC1 | inactive
CN1CCC[C@@H]1CCO[C@](C)(c1ccccc1)c1ccc(Cl)cc1 | inactive
CC(=O)Nc1ncc([N+](=O)[O-])s1 | inactive
CCCCCCCCCCCCCCC[C@H](O)[C@@H](N)CO | inactive
CC(C)CCCC(C)N (centres undefined) | inactive
O=C1C(=O)c2ccccc2C(O)=C1C1CCC(c2ccc(Cl)cc2)CC1 (centres undefined) | inactive
C/C=C/c1ccc(O)c(OC)c1 | inactive
Cc1ccc(O)c([C@H](CCN(C(C)C)C(C)C)c2ccccc2)c1 | inactive
Clc1cccc(C(c2ccc3nc[nH]c3c2)n2ccnc2)c1 (centres undefined) | inactive
CCN(CC)CCOc1ccc2c(c1)C(=O)c1cc(OCCN(CC)CC)ccc1-2 | inactive
O=C(O)C(Cc1cc(I)c(O)c(I)c1)c1ccccc1 (centres undefined) | inactive
CCOc1cc(OCC)c(C(=O)CCC(=O)O)cc1OCC | inactive

Tested on: not listed separately
Assay: Validation qHTS assay for inhibitors of Activation Induced Cytidine Deaminase (AID): UDG Counterscreen signal (AID 1347427)
Conditions: biochemical UDG counterscreen, fluorescence signal; series mostly up to 115 µM
Outline: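 Counterscreen read of UDG activity (2 U/mL, 4/3x) in the FRET deamination format with AID (1 uM, 4/3x), DJC20/DJC23 substrates (250 nM, 4x), 4 h at room temperature. NaOH stop, fluorescence at 560 ex/665 em.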

Compound | outcome
CCOC(=O)[C@H](CCc1ccccc1)N[C@@H](C)C(=O)N1[C@H](C(=O)O)C[C@H]2CCCC[C@@H]21 | inactive
NC(N)=NCc1cccc(I)c1 | inactive
CN=C(N)NCCC[C@H](N)C(=O)O | inactive

Target: Single-stranded DNA cytosine deaminase (Homo sapiens) (UniProt Q9GZX7)
Sequence (Q9GZX7 whole entry, looked up): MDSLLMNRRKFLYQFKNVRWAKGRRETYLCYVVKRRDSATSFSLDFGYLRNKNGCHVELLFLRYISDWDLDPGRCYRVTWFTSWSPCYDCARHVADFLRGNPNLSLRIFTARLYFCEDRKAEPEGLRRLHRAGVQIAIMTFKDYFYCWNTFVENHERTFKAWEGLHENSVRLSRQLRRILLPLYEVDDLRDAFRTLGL
Assay: Validation qHTS assay for inhibitors of Activation Induced Cytidine Deaminase (AID): AID signal (AID 1347429)
Conditions: Recombinant AID, FRET ssDNA deamination with UDG, fluorescence; series mostly up to 115 µM
Outline: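 In this coupled qHTS, AID deaminates a FRET-labelled ssDNA substrate in the presence of UDG over 4 hr at room temperature. Compounds span up to 114 uM final.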

Compound | outcome
CCOC(=O)[C@H](CCc1ccccc1)N[C@@H](C)C(=O)N1[C@H](C(=O)O)C[C@H]2CCCC[C@@H]21 | inactive
NC(N)=NCc1cccc(I)c1 | inactive
CN=C(N)NCCC[C@H](N)C(=O)O | inactive

Tested on: not listed separately
Assay: Primary qHTS for inhibitors of La Crosse Virus (LACV) - induced cell death in SH-SY5Y cells (AID 1508616);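 note: top concentration of the series differs between compounds; higher means more rescue of cells from virus-induced death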
Conditions: SH-SY5Y LACV cytopathicity rescue, ATP luminescence, 6 d; series mostly up to 4.29 µM
Outline: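 Readout was luminescence from ATPLite 1step added after a 6-day LACV infection (0.01 MOI) of SH-SY5Y cells that had received pin-transferred compound 24 hr after seeding.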

Compound | outcome
NC(=O)n1c(O)c(C(=O)c2cccs2)c2cc(Cl)ccc21 | inactive
O=C1OC2(c3ccccc31)c1cc(Br)c(O)c(Br)c1Oc1c2cc(Br)c(O)c1Br | inactive
C#C[C@]1(OC(C)=O)CC[C@H]2[C@@H]3CCC4=C/C(=N/O)CC[C@@H]4[C@H]3CC[C@@]21CC | inactive
O=C(O)C1(C(=O)O)CCC1.[NH2-].[NH2-].[Pt+2] | inactive
CCC(Cc1c(I)cc(I)c(N)c1I)C(=O)O (centres undefined) | inactive
NS(=O)(=O)c1cc2c(cc1Cl)NC(CC1CCCC1)NS2(=O)=O (centres undefined) | inactive
CCN1/C(=C/C=C/c2sc3ccccc3[n+]2CC)Sc2ccccc21 | inactive
CC(=O)OCC1=C(C(=O)O)N2C(=O)[C@@H](NC(=O)CSc3ccncc3)[C@H]2SC1 | inactive
CCc1oc2ccccc2c1C(=O)c1cc(Br)c(O)c(Br)c1 | inactive
CC(=O)Nc1ncc([N+](=O)[O-])s1 | inactive
CC(C)=CCOc1ccc(/C=C/C(=O)c2ccc(OCC=C(C)C)cc2OCC(=O)O)cc1 | inactive
C=C1c2cccc(O)c2C(O)=C2C(=O)[C@]3(O)C(O)=C(C(N)=O)C(=O)[C@@H](N(C)C)[C@@H]3[C@@H](O)[C@H]12 | inactive
CCOC(=O)[C@H](CCc1ccccc1)N[C@@H](C)C(=O)N1[C@H](C(=O)O)C[C@H]2CCCC[C@@H]21 | inactive
CC1(COc2ccc(CC3SC(=O)NC3=O)cc2)CCCCC1 (centres undefined) | inactive
CCc1oc2ccccc2c1C(=O)c1cc(I)c(O)c(I)c1 | inactive
O=S(c1cc(Cl)cc(Cl)c1O)c1cc(Cl)cc(Cl)c1O | inactive
O=C(O)C(Cc1cc(I)c(O)c(I)c1)c1ccccc1 (centres undefined) | inactive
NC(N)=NCc1cccc(I)c1 | inactive
CN=C(N)NCCC[C@H](N)C(=O)O | inactive
CCC(CC)(CC(=O)Nc1cccc(/C=C/c2nc(C3CCC3)cs2)c1)C(=O)O | inactive
O=C(Nc1ncc([N+](=O)[O-])s1)c1cccs1 | inactive
CC[C@H](c1ccc(O)cc1)[C@@H](CC)c1ccc(O)cc1 | inactive
NC(N)=NN=C(/C=C/c1ccc([N+](=O)[O-])o1)/C=C/c1ccc([N+](=O)[O-])o1 | inactive
Oc1ccc(Cl)cc1Cc1cc(Cl)ccc1O | inactive
